Assay outcomes: PubChem BioAssay, National Center for Advancing Translational Sciences (NCATS)
p53 reactivation – re-activators of mutant p53 | Potency, µM (top dose mostly 92.2 µM), hits mostly activators | H1299 p53-A138V BP100-luciferase reporter, luminescence, 24 h | 320,000 compounds, 0.063% hits | AID 504706; further: nearly all actives have a fitted effect of over 45% in size
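p53-null H1299 cells stably carrying temperature-sensitive p53-A138V and a BP100-luciferase reporter were pinned with compounds (4-point, 1:5 series) and held 24 hrs at 37 deg C. Luminescence was read 10 min after detection reagent.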
gsp antagonist – antagonizes gsp, the McCune-Albright syndrome mutation; gsp-mutant cells, cAMP HTRF, 30 min; Potency, µM (titrated, usually from 76.9 µM), most hits filed as inhibitors; 340,000 compounds, 0.4% hits; AID 624288; calls by dose curve; cell line not stated here;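 further: intracellular cAMP measured with PDE inhibitor Ro 20-1724 present during compound exposure; nearly all actives have a fitted effect of over 65% in size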
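HTRF cAMP measurement after 30 min RT detection following 30 min, 37C compound treatment alongside […] (added as 300 uM solution) in G418-selected cells seeded at 2000/well and grown 16–24 h.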
RXFP1 ag – activates the human relaxin receptor RXFP1. Q9HBX9. HEK293T-RXFP1 cAMP TR-FRET, 30 min; response scale: percent of porcine relaxin response, buffer zero. Potency, µM (doses to about 57.5 µM), hits mostly activators. 370,000 compounds, 0.3% hits. AID 2676; further: nearly all actives have a fitted effect of over 60% in size
Target sequence (Q9HBX9 whole entry, looked up): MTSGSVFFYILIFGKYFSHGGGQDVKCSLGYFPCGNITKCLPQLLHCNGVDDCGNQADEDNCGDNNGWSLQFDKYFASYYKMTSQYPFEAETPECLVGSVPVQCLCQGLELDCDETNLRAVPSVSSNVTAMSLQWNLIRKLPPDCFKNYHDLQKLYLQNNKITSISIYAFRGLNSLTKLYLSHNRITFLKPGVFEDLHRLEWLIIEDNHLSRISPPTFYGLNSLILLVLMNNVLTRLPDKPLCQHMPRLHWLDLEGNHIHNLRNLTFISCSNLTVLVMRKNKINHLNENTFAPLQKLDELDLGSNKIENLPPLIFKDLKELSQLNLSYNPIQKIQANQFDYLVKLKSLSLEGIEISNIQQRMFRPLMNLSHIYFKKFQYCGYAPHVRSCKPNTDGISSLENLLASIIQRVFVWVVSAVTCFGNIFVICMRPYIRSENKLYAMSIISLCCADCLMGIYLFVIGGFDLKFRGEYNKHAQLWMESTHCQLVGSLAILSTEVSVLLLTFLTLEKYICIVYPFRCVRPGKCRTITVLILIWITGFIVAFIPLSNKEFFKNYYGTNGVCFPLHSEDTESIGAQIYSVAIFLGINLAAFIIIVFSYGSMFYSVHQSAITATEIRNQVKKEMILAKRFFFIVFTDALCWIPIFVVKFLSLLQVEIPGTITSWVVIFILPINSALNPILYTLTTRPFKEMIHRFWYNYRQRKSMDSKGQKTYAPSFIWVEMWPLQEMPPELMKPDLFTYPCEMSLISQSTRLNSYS
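HEK293 cells stably expressing RXFP1, treated 30 min at 37C with compounds plus PDE4 inhibitor Ro 20174; cAMP measured by HTRF TR-FRET. Normalized to buffer and 29 nM porcine relaxin; EC50 by Hill fit.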
RXFP1 antagonist – blocks the human relaxin receptor RXFP1; HEK293-RXFP1, relaxin-stimulated cAMP HTRF, 30 min; stronger effect = lower value; activity change, negative = inhibition, % at 57.5 µM; 350,000 compounds, 0.59% hits;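 active means activity change of -60% or lower, but not beyond a set lower limit; inconclusive means change between -60% and -40%, or beyond the set limit; inactive means change above -40%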
gsp ag – agonists of gsp mutant (McCune-Albright syndrome) | gsp mutant cells, cAMP HTRF, 30 min | Potency, µM (series often up to 76.9 µM), usual class: activators | 340,000 compounds, 0.13% hits; active means well fitted activation curve with a large enough effect; inconclusive means small, poorly fitted or top-dose-only effect, or another doubt; inactive means no such curve, though single readings can be large or run the other way; cell line not stated here;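 further: phosphodiesterase inhibitor Ro 20-1724 added with compounds to block cAMP breakdown; nearly all actives have a fitted effect of over 60% in size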
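Cells stably selected in G418 were plated at 2000/well, grown 16-24 hr, then given compounds in DMSO with the PDE inhibitor […] (300 uM solution added) for 30 min at 37C; cAMP was read by HTRF.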
Tb PFK inh – blocks T. brucei phosphofructokinase | O15648 | T. brucei PFK, ADP-Glo luminescence | Potency, µM (series often up to 57.5 µM), most hits filed as inhibitors | 330,000 compounds, 0.17% hits | AID 485367; further: nearly all actives have a fitted effect of over 60% in size
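PFK 1.25 nM, F6P 0.5 mM, ATP 0.1 mM, 0.1 M TEA pH 8.0, 5 mM MgCl2, 0.01% Tween20, 0.1% BSA; 45 min RT. ADP-Glo readout. qHTS titration up to 57 uM; curves fitted, compounds curve-classed.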
Large screens that a line does not name were inactive; ! = a repeat was not active. Compounds with a hit are over-represented: about 1.1% of the library has one in this group of screens. Unless noted, the call rests on the fitted dose curve; in most records, active means well fitted curve in the direction sought with a large enough effect; inconclusive means small, poorly fitted or top-dose-only effect, or another doubt; inactive means no such curve, though single readings can be large; an effect the other way counts as inactive or inconclusive.

Cn1ncc2cc(NC(=S)NC(=O)c3ccccc3)ccc21	gsp antagonist 40µM
Cc1ccc(-n2cc(CNCCCn3cccn3)c(-c3cccc(C)c3)n2)cc1	RXFP1 antagonist -64
CN(C)c1ccc(-c2noc(-c3ccccc3O)n2)cc1	p53 reactivation 7.1µM
Cc1ccc(N/C(N)=N/c2nc(C)cc(N3CCCCC3)n2)c(C)c1	RXFP1 antagonist -83
O=C(/C=C/c1ccc(O)c([N+](=O)[O-])c1)c1ccc2ccccc2c1	p53 reactivation inconclusive, gsp antagonist inconclusive
CCOc1c(Cl)cc(CNc2ccc(N3CCCC3)cc2)cc1OC	RXFP1 antagonist -75
Cc1nn(-c2ccccn2)c(C)c1Oc1ccccc1O	p53 reactivation inconclusive
O=C(COc1ccccc1[N+](=O)[O-])Nc1ccc(N2CCN(C(=O)c3cccs3)CC2)cc1	gsp antagonist 28µM
CC(=O)N(c1ccc(Cl)cc1)c1c[nH]c2ccccc12	none
c1ccc(-n2c(Cc3cccnc3)nc3cnccc32)cc1	none (no result: p53 reactivation, RXFP1 ag, Tb PFK inh)
Cc1cc(NC(=O)c2cc(-c3ccccc3Cl)nc3ccccc23)no1	none
CN(Cc1ccccc1)C(=O)c1ccccc1N(C)S(=O)(=O)c1ccccc1	RXFP1 antagonist -62
COCCn1c(=S)[nH]c2cc(C(=O)N3CCN(c4ccccc4OC)CC3)ccc2c1=O	RXFP1 antagonist -112
COc1cc2nc(Nc3ccc(C)c(C)c3)nc(N)c2cc1OC	RXFP1 antagonist -110!
CC1=NOC(=O)/C1=C\c1ccc(-c2ccc(Br)cc2)o1	gsp ag 4µM, Tb PFK inh inconclusive
Cc1ccc(-c2nn(-c3ccccc3)cc2CO)cc1	p53 reactivation inconclusive
CC(C(=O)Nc1nc(-c2ccc(F)c(F)c2)cs1)N1C(=O)C2CC=CCC2C1=O (stereo unspecified)	gsp antagonist 35µM, RXFP1 antagonist inconclusive
CC(=O)c1nn(-c2ccc(C(F)(F)F)cc2)c(=O)[nH]c1=O	none
CC(C)c1ccc(/C=N/n2c(COc3ccccc3)n[nH]c2=S)cc1	gsp antagonist inconclusive, RXFP1 antagonist -61
O=C(COc1ccccc1)NNc1c2ccccc2nc2ccccc12	gsp antagonist 40µM
CCOC(=O)c1c(C)[nH]c(-c2csc(C)n2)c1C	RXFP1 antagonist -67
O=C(Cc1ccccc1)Nc1nc(-c2cccc([N+](=O)[O-])c2)cs1	none
CCOc1ccc(NC(=O)c2csc3c2CCCC3)cc1	p53 reactivation inconclusive (no result: RXFP1 antagonist)
Cc1cccc(NC(=O)C2CCN(S(=O)(=O)c3c(C)nn(C)c3C)CC2)n1	gsp ag inconclusive (no result: RXFP1 antagonist)
O=C(CN1C(=O)c2cccc3cccc(c23)C1=O)NCCCO	gsp ag 14µM
O=C1CCC(C(=O)N2CCCCCCC2)CN1Cc1cccc(C(F)(F)F)c1 (stereo unspecified)	none
COc1ccc(C(=O)Nc2sc3c(c2C#N)CCN(C(C)=O)C3)cc1	none
CCC(Sc1nc2cc3c(cc2c(=O)n1CCCCCC(=O)NCc1ccc2c(c1)OCO2)OCO3)C(=O)NCCCOC (stereo unspecified)	RXFP1 antagonist -112.8 (no result: p53 reactivation, gsp antagonist, gsp ag, Tb PFK inh)
COc1ccc(-c2nc(-c3ccccc3)c(-c3ccc(O)cc3)[nH]2)cc1	RXFP1 antagonist -104 (no result: p53 reactivation, gsp antagonist, gsp ag, Tb PFK inh)
Cc1[nH]c2ccccc2c1/C=N/NC(=O)c1cc(-c2ccncc2)nc2ccccc12	gsp antagonist inconclusive
CCn1nc(C)cc1-c1nnc(Sc2ncc([N+](=O)[O-])s2)n1C	RXFP1 antagonist -73, Tb PFK inh inconclusive
CCc1ccc(CN(Cc2ccco2)C(=O)COc2ccccc2Cl)cc1	RXFP1 antagonist -61 (no result: p53 reactivation, gsp antagonist, gsp ag, Tb PFK inh)
CN(c1ccc(F)cc1)S(=O)(=O)c1ccc(Cl)c(C(=O)NCc2ccco2)c1	Tb PFK inh inconclusive (no result: RXFP1 ag)
COCCCNC(=S)N1CCN(c2nc3ccccc3s2)CC1	none
CC(C#N)Sc1nnc(-c2ccccc2F)n1C1CC1 (stereo unspecified)	none
O=C(NC(=S)Nc1ccc2c(c1)OCCO2)c1ccccc1F	none
COc1cccc(CN2C(=O)C(C)N(C(=O)c3c(F)cccc3F)c3ccccc32)c1 (stereo unspecified)	gsp antagonist 35µM
O=C(COc1ncnc2cc([N+](=O)[O-])ccc12)N(CCc1ccccc1)Cc1ccccc1	gsp antagonist 28µM, gsp ag inconclusive
CCCCCCN1C[C@H](O)[C@@H](n2cc(COC(=O)c3ccccc3)nn2)C[C@@H]1c1ccc(C)cc1	none (no result: p53 reactivation, gsp antagonist, RXFP1 ag, Tb PFK inh)
O=C(NNC(=O)c1cccc(S(=O)(=O)N2CCN(c3ccccc3)CC2)c1)c1ccc(Cl)cc1	gsp ag 11.2µM (no result: RXFP1 antagonist)
CC1(C)SC(=S)N(Cc2ccc3c(c2)OCO3)C1N(O)C(=O)NC1CCCCC1 (stereo unspecified)	gsp ag inconclusive
COc1ccc(C(=O)Nc2nc3n(n2)C(c2ccc(Cl)cc2)C=C(c2ccccc2)N3)cc1OC (stereo unspecified)	RXFP1 ag 20µM (no result: p53 reactivation, gsp antagonist, gsp ag, Tb PFK inh)
CC1=NN(C(N)=S)C(=O)C1N=Nc1ccc(F)cc1 (stereo unspecified)	p53 reactivation 25µM
CC1CCCCC1NC(=O)COC(=O)c1c2c(nc3ccccc13)/C(=C\c1ccco1)CC2 (stereo unspecified)	RXFP1 antagonist -65.5, gsp ag inconclusive (no result: p53 reactivation, RXFP1 ag, Tb PFK inh)
Cc1nnc2c3ccccc3c(Cl)nn12	RXFP1 ag inconclusive, gsp ag 25µM
N#C/C(=C\c1cccs1)C(=O)c1ccccc1Cl	RXFP1 antagonist -61, Tb PFK inh inconclusive
O=C(CN(Cc1cccs1)C(=O)CN1C(=O)COc2ccccc21)NCc1ccco1	none
O=C(CN1CCN(Cc2ccc3c(c2)OCO3)CC1)Nc1cc(S(=O)(=O)N2CCCC2)ccc1Cl	none
COC(=O)c1ccc2nc(NC(=O)C(C)(C)C)sc2c1	RXFP1 antagonist -85
O=C(CCCC1=NS(=O)(=O)c2ccccc2N1)N1CCN(c2ccccc2)CC1	none
COc1ccc(OC)c(C2C(C(=O)c3cc4ccccc4o3)=C(O)C(=O)N2c2cc(C)on2)c1 (stereo unspecified)	RXFP1 ag inconclusive, gsp ag 14µM (no result: RXFP1 antagonist)
COc1ccc(S(=O)(=O)N(CC(=O)NCc2cccnc2)Cc2ccccc2)cc1	gsp antagonist 11.2µM
CCCCCS(=O)(=O)c1oc(-c2cccs2)nc1S(=O)(=O)c1ccc(C)cc1	none (no result: p53 reactivation, gsp antagonist, gsp ag, Tb PFK inh)
COc1ccccc1NC(NC(=O)c1ccccn1)C(Cl)(Cl)Cl (stereo unspecified)	none
COCCCNC(=O)c1cc2c(=O)n3cccc(C)c3nc2n(C(C)C)c1=N	gsp ag 22.4µM
O=C(COC(=O)c1n[nH]c2ccccc12)Nc1ccccc1	none (no result: gsp antagonist)
